Reference: PubChem BioAssay (Tox21)
Several values for one entry are separate records, joined by “and”; a condition that tells them apart may be missing. Identical values can stand only once. Inconclusive results are not listed. Entries that show only a call come without a potency. The source holds several records for some structures; these can differ, active in one and inactive in another. Activity calls are given as the source filed them. Unless noted, calls come from the whole dose curve; as a rule, active = well fitted curve in the direction sought with a large enough effect in the repeat runs; inconclusive = weak or mixed curves; inactive = no such curve, though single readings can be large; an effect the other way counts as inactive or inconclusive.

Experiments:
[1] = qHTS assay to identify small molecule agonists of the peroxisome proliferator-activated receptor delta (PPARd) signaling pathway - cell viability counter screen (AID 743211); note: nearly all actives have a fitted effect of over 55% in size; note: potency is the fitted concentration of half-maximal effect
How it was run: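 Luminescent ATP viability assay (CellTiter-Glo, 30 min RT) in UAS-bla HEK293H cells carrying the PPAR delta reporter construct, 3000 cells/well, after a 17 h compound treatment at 37 C.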

[2] = biological target: Peroxisome proliferator-activated receptor delta (Homo sapiens) (UniProt Q03181); experiment: qHTS assay to identify small molecule agonists of the peroxisome proliferator-activated receptor delta (PPARd) signaling pathway (AID 743212; calls by dose curve)
Sequence of Peroxisome proliferator-activated receptor delta (Homo sapiens) (Q03181 whole entry, looked up): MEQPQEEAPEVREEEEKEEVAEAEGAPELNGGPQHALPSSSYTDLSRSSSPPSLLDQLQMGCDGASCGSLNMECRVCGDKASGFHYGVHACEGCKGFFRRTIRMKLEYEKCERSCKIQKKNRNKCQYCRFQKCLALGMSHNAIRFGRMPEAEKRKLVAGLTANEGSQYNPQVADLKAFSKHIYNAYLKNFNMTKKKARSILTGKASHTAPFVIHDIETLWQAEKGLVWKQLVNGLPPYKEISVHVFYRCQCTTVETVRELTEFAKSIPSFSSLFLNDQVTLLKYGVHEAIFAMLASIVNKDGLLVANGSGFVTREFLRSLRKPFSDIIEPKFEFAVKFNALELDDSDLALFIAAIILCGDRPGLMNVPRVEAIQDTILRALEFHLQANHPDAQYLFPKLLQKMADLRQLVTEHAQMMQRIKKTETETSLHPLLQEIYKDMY
How it was run: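 Cells expressing a UAS-driven beta-lactamase reporter (PPARd-bla HEK293H) were given test compounds after a 5 h settle and kept at 37 C. Reporter activity was then measured as FRET fluorescence using LiveBLAzer B/G substrate.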

[3] = qHTS assay to identify small molecule antagonists of the peroxisome proliferator-activated receptor delta (PPARd) signaling pathway - cell viability counter screen (AID 743213); note: nearly all actives have a fitted effect of over 50% in size; note: potency is the fitted concentration of half-maximal effect
How it was run: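 PPARd-bla HEK293H cells were treated with compounds plus agonist L165041 (300 nM final) for 17 h at 37 C. Viability was then read in the same wells by CellTiter-Glo luminescence after 30 min at room temperature.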

[4] = biological target: Peroxisome proliferator-activated receptor delta (Homo sapiens) (UniProt Q03181); experiment: qHTS assay to identify small molecule antagonists of the peroxisome proliferator-activated receptor delta (PPARd) signaling pathway (AID 743215; active = well fitted inhibition curve with a large enough effect in the signal ratio in the repeat runs, not every such curve was filed as active; the % refers to the signal ratio;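 note: cells stimulated with agonist L165041 at 300 nM final during compound exposure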; note: potency is the fitted concentration of half-maximal effect)
How it was run: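 Cells: HEK293H with a UAS-driven beta-lactamase reporter responsive to PPARd. Compounds were co-added with L165041 (300 nM, final) and incubated 17 h at 37 C before a 2 h room-temperature FRET substrate step and fluorescence reading.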

[5] = qHTS assay to identify small molecule agonists of the farnesoid-X-receptor (FXR) signaling pathway - cell viability counter screen (AID 743218); note: nearly all actives have a fitted effect of over 45% in size; note: potency is the fitted concentration of half-maximal effect
How it was run: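 Cells were seeded, left 5 h at 37 C and 5% CO2, then dosed with compound in DMSO for 16 h. After the beta-lactamase FRET read, CellTiter-Glo was added and luminescence measured 30 min later.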

[6] = qHTS assay to identify small molecule antagonists of the farnesoid-X-receptor (FXR) signaling pathway - cell viability counter screen (AID 743221; active = well fitted cell-killing curve with a large enough effect in the repeat runs, not every such curve was filed as active; note: nearly all actives have a fitted effect of over 50% in size; note: potency is the fitted concentration of half-maximal effect)
How it was run: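 In GeneBLAzer FXR-UAS-bla HEK 293T cells stimulated with 50 uM chenodeoxycholic acid (final), compounds acted for 16 h at 37 C. Viability was assessed afterwards by CellTiter-Glo luminescence.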

[7] = biological target: Vitamin D3 receptor (Homo sapiens) (UniProt P11473); experiment: qHTS assay to identify small molecule agonists of the vitamin D receptor (VDR) signaling pathway (AID 743222; calls by dose curve)
Sequence of Vitamin D3 receptor (Homo sapiens) (P11473 whole entry, looked up): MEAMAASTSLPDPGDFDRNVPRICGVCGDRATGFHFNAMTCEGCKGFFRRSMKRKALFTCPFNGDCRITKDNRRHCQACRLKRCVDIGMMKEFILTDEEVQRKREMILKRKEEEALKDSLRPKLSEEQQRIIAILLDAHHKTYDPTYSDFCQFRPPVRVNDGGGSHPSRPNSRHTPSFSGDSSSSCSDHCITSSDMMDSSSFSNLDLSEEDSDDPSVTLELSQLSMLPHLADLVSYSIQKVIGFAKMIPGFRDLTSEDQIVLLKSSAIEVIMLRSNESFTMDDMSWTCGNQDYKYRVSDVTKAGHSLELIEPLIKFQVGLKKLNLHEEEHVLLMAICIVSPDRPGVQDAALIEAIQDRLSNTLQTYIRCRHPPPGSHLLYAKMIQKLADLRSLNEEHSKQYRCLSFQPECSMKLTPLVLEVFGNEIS
How it was run: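 Cells carrying a VDR-driven beta-lactamase reporter are seeded at 2,000 per well and rested 4 h. Compounds in DMSO are added for 16 h at 37C, and FRET substrate fluorescence is measured after 2 h at room temperature.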

[8] = biological target: Vitamin D3 receptor (Homo sapiens) (UniProt P11473); experiment: qHTS assay to identify small molecule antagonists of the vitamin D receptor (VDR) signaling pathway (AID 743223; active = well fitted inhibition curve with a large enough effect in the signal ratio in the repeat runs, not every such curve was filed as active; the % refers to the signal ratio; note: potency is the fitted concentration of half-maximal effect)
How it was run: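 Agonist 1alpha,25-dihydroxyvitamin D3 (3 nM in well) was added with each compound to VDR-bla cells preincubated 4 h. Cells stood 16 h at 37C, then FRET substrate 2 h at room temperature; fluorescence intensity recorded.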

[9] = biological target: Bile acid receptor (Homo sapiens) (UniProt Q96RI1); experiment: qHTS assay to identify small molecule antagonists of the farnesoid-X-receptor (FXR) signaling pathway (AID 743217; active = well fitted inhibition curve with a large enough effect in the signal ratio in the repeat runs, not every such curve was filed as active; the % refers to the signal ratio)
Sequence of Bile acid receptor (Homo sapiens) (Q96RI1 whole entry, looked up): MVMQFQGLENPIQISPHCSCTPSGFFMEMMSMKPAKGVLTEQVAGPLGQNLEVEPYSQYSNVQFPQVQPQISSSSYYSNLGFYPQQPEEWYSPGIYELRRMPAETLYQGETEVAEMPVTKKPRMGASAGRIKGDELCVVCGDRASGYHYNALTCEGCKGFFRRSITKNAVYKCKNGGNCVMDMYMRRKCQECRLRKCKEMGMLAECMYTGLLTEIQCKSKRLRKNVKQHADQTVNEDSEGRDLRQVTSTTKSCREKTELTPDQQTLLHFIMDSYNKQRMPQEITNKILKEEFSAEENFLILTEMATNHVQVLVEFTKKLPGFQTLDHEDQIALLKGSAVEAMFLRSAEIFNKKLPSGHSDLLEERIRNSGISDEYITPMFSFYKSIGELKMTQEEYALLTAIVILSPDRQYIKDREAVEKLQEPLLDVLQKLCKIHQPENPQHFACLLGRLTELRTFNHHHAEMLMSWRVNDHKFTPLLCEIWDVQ
How it was run: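 Cells carrying a UAS-driven beta-lactamase reporter (GeneBLAzer FXR-UAS-bla HEK 293T) were plated and rested 5 h at 37 °C. Compounds in DMSO were added alongside chenodeoxycholic acid agonist at 50 uM final and left 16 h at 37 °C before FRET substrate readout.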

[10] = biological target: Bile acid receptor (Homo sapiens) (UniProt Q96RI1); experiment: qHTS assay to identify small molecule agonists of the farnesoid-X-receptor (FXR) signaling pathway (AID 743220; active = well fitted activation curve with a large enough effect in the signal ratio in the repeat runs, not every such curve was filed as active; the % refers to the signal ratio)
How it was run: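 FXR-UAS-bla HEK 293T cells carrying a UAS-driven beta-lactamase reporter were plated for 5 h at 37C/5% CO2, then exposed to DMSO-dissolved Tox21 10K compounds for 16 h at 37C. A LiveBLAzer B/G FRET substrate was loaded for 2 h at room temperature before fluorescence reading.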

Structure (SMILES)	Potency [1]	Potency [2]	Potency [3]	Potency [4]	Potency [5]	Potency [6]	outcome [7]	Potency [8]	Potency [9]	Potency [10]
[CH3][Sn]([Cl])([Cl])[Cl]	inactive	inactive	inactive	inactive	inactive	inactive	inactive	inactive	–	–
Nc1ccc([N+](=O)[O-])cc1N	inactive	inactive	inactive	inactive	inactive	inactive	inactive	inactive	–	–
O=C1C(Cl)=C(Cl)C(=O)c2ccccc21	19.6 µM (active) and 13.8 µM (active)	inactive	9.8 µM (active) and 6.17 µM (active)	–	49 µM (active)	inactive and 49 µM (active)	–	–	–	–
CC(C)(c1ccc(OCC2CO2)cc1)c1ccc(OCC2CO2)cc1 (stereo not given)	34.7 µM (active)	–	inactive	inactive	inactive	inactive	–	–	–	–
Clc1cccc(Cl)c1	inactive	inactive	inactive	inactive	inactive	inactive	inactive	inactive	–	–
Cc1cc(Cl)ccc1N=CN(C)C	inactive	inactive	inactive	inactive	inactive	inactive	inactive	inactive	–	–
CNC(=O)CSP(=S)(OC)OC	inactive	inactive	inactive	inactive	inactive	inactive	inactive	inactive	–	–
COP(=S)(OC)SCn1nnc2ccccc2c1=O	inactive	inactive	inactive	–	inactive	inactive	inactive	inactive	–	–
CCOP(=S)(OCC)SCSC(C)(C)C	inactive	inactive	inactive	inactive	inactive	inactive	inactive	inactive	–	–
Cn1c(-c2ccccc2)cc(-c2ccccc2)[n+]1C	inactive	inactive	inactive	inactive	inactive	inactive	inactive	inactive	–	–
CNC(=O)Oc1cccc2c1OC(C)(C)C2	inactive	inactive	inactive	inactive	inactive	inactive	inactive	inactive	–	–
CCCCCCCCCc1ccc(O)cc1	inactive	–	inactive	inactive	inactive	inactive	inactive	inactive	–	–
OC(c1ccc(Cl)cc1)(c1cncnc1)c1ccccc1Cl (stereo not given)	inactive	inactive	inactive	inactive	inactive	inactive	inactive	inactive	–	–
CC(C)Nc1nc(Cl)nc(NC(C)C)n1	inactive	inactive	inactive	inactive	inactive	inactive	inactive	inactive	–	–
CC(C)CON=O	inactive	inactive	inactive	inactive	inactive	inactive	inactive	inactive	–	–
O=C(O)c1nn(Cc2ccc(Cl)cc2Cl)c2ccccc12	inactive	–	inactive	inactive	inactive	inactive	inactive	–	–	–
CCCCOCCOC(C)=O	inactive	inactive	inactive	–	inactive	inactive	inactive	inactive	inactive	inactive
ClCc1ccccn1	inactive	inactive	inactive	inactive	inactive	inactive	inactive	inactive	–	–
CCOP(=O)(OCC)OCC	inactive	inactive	inactive	–	inactive	inactive	inactive	inactive	–	–
CC(C)(c1ccccc1)c1ccc(O)cc1	54.5 µM (active)	inactive	inactive	–	inactive	inactive	inactive	inactive	inactive	inactive
C=CC(=O)OCC(CC)(COC(=O)C=C)COC(=O)C=C	11 µM (active)	–	13.8 µM (active)	12.6 µM (active)	inactive and 13.8 µM (active)	inactive and 43.6 µM (active)	inactive	6.92 µM (active)	inactive	–
ClCC(Cl)CCl	inactive	inactive	inactive	inactive	inactive	inactive	inactive	inactive	–	–
C[C@]12CCC(=O)C=C1CC[C@@H]1[C@@H]2CC[C@@]2(C)[C@H]1CC[C@]2(C)O	inactive	inactive	inactive	–	inactive	inactive	–	–	–	–
Clc1ccccc1-c1nnc(-c2ccccc2Cl)nn1	inactive	inactive	inactive	inactive	inactive	inactive	inactive	inactive	–	–
Cc1cccc(N=Nc2ccc(N(C)C)cc2)c1	inactive	inactive	inactive	inactive	inactive	inactive	inactive	inactive	–	–
CSc1nc(NC(C)C)nc(NC(C)C)n1	inactive	–	inactive	–	inactive	inactive	inactive	inactive	–	–
CC(C)=CC1C(C(=O)OCN2C(=O)C3=C(CCCC3)C2=O)C1(C)C (stereo not given)	inactive	–	inactive	–	inactive	inactive	inactive	inactive	–	–
